The values that follow come from PubChem BioAssay (EPA / NIEHS).

A short description of experiment [1]: Tanguay_ZF_120hpf_CIRC_legacy: (Legacy) Oregon State University Tanguay Lab 120 Hour Post-fertilization zebrafish Assay for Circulatory Malformation (AID 2283651). The procedure, abridged:
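Tropical 5D wild-type embryos, dechorionated with pronase at 4 hpf, were placed singly in wells at 6 hpf and exposed statically at 28C to 120 hpf (0.64% DMSO final). Circulatory malformation was scored present/absent by brightfield microscopy.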

Read-out in experiment [2]: kallikrein-3 (KLK3), KLK3 (gene 354)
Description: LTEA_HepaRG_KLK3: Life Technologies and Expression Analysis (LTEA) Assay for kallikrein-3 (KLK3) using HepaRG (AID 2283652; active = hit-call score of the fitted dose curve at least 0.9, where 1 is the maximum; inactive = score below 0.9). The following applies: mRNA level, 48 h; actives raise or lower the signal. The procedure, abridged: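 Differentiated human HepaRG cells in serum-free induction medium exposed 48 h in duplicate, eight-point half-log series from 100 uM in 0.5% DMSO. KLK3 mRNA by qRT-PCR, normalised to ACTB, GAPDH, POLR2A; bidirectional fit versus DMSO.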

Read-out in experiment [3]: xenobiotic metabolism (CYP1A1), CYP1A1 (gene 1543)
Description: CLD_CYP1A1_6hr: CellzDirect (CLD) Gene Expression Assay for xenobiotic metabolism (CYP1A1) at 6 hours (AID 2283661).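 Note: potency for transcript induction above DMSO vehicle baseline.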 The procedure, abridged:
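Primary human hepatocytes from two donors, compound versus 0.2% DMSO vehicle. CYP1A1 mRNA measured 6 h after dosing by quantitative nuclease protection assay with chemiluminescent read-out; induction fitted relative to DMSO, cytotoxicity flagged by microscopy.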

A short description of experiment [4]: Tanguay_ZF_120hpf_JAW_legacy: (Legacy) Oregon State University Tanguay Lab 120 Hour Post-fertilization zebrafish Assay for Jaw Malformation (AID 2283638).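 For AC50: active means more embryos with jaw malformation than DMSO controls.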 An outline of the steps:
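Dechorionated Tropical 5D wild-type zebrafish embryos, one per well, exposed statically from 6 hpf to 120 hpf at 28C in 0.64% DMSO. Jaw malformation was scored by brightfield microscopy as present or absent. It was not scored in dead embryos.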

The nature of experiment [5]: Tanguay_ZF_120hpf_PE_legacy: (Legacy) Oregon State University Tanguay Lab 120 Hour Post-fertilization zebrafish Assay for Pericardial Edema (AID 2283640). An outline of the steps: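 Tropical 5D wild-type zebrafish embryos were statically exposed until 120 hpf at 28C, with 0.64% DMSO final. Pericardial edema was scored by brightfield as present or absent; endpoints were not scored in dead embryos.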

A short description of experiment [6]: Tanguay_ZF_120hpf_SOMI_legacy: (Legacy) Oregon State University Tanguay Lab 120 Hour Post-fertilization zebrafish Assay for Somite Malformation (AID 2283647). An outline of the steps: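 Dechorionated Tropical 5D wild-type zebrafish embryos, one per well from 6 hpf, statically exposed at 28C to 120 hpf in 0.64% DMSO; somite malformation scored present/absent by brightfield; trimethyltin 5 uM positive control; dead embryos not scored.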

Experiment [7] in a line: Tanguay_ZF_120hpf_PFIN_legacy: (Legacy) Oregon State University Tanguay Lab 120 Hour Post-fertilization zebrafish Assay for Pectoral Fin Malformation (AID 2283648).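 Note: each larva judged yes or no for fin defect by brightfield with dead larvae skipped.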 An outline of the steps:
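Tropical 5D wild-type embryos, dechorionated with pronase at 4 hpf, were placed singly in wells at 6 hpf and statically exposed until 120 hpf at 28C, sealed and dark, with 0.64% (vol/vol) final DMSO; pectoral fin malformation scored present/absent.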

Experiment [8] can be described thus: Tanguay_ZF_120hpf_CFIN_legacy: (Legacy) Oregon State University Tanguay Lab 120 Hour Post-fertilization zebrafish Assay for Caudal Fin Malformation (AID 2283649). The procedure, abridged:
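Dechorionated Tropical 5D wild-type embryos, one per well from 6 hpf, static exposure to 120 hpf at 28C in 0.64% DMSO. Caudal fin malformation scored by brightfield as present/absent; not scored in dead embryos.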

Experiment [9] is described as follows: Tanguay_ZF_120hpf_PIG_legacy: (Legacy) Oregon State University Tanguay Lab 120 Hour Post-fertilization zebrafish Assay for Pigmentation Malformation (AID 2283650). An outline of the steps:
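Tropical 5D wild-type zebrafish embryos, dechorionated with pronase at 4 hpf, were exposed singly from 6 hpf to 120 hpf statically at 28C in sealed, dark plates with 0.64% DMSO; pigmentation scored present/absent by brightfield microscopy, fitted against DMSO.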

A short description of experiment [10]: Tanguay_ZF_120hpf_TRUN_legacy: (Legacy) Oregon State University Tanguay Lab 120 Hour Post-fertilization zebrafish Assay for Truncated Body (AID 2283655). An outline of the steps:
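Dechorionated Tropical 5D wild-type embryos placed singly from 6 hpf and statically exposed to 120 hpf at 28C, final DMSO 0.64%. Truncated body scored as present/absent by brightfield; not scored in dead embryos.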

Experiment [11] deals with Thyroperoxidase (TPO), gene 54314. Description: CCTE_Simmons_AUR_rTPO: CCTE's Amplex UltraRed Assay for Thyroperoxidase (TPO) Inhibition, Simmons Lab (AID 2283662).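 Note: potency for loss of signal meaning inhibition of peroxidase activity.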 The procedure, abridged: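 Endpoint is decreased Amplex UltraRed fluorescence after a 30-min, 37C reaction of rat thyroid microsomes with 300 uM H2O2. Eight test concentrations (5 nM–87.5 uM final) in 0.5% DMSO, three biological replicates each.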

The nature of experiment [12]: CCTE_Simmons_CellTiterGLO_HEK293T: Viability Assessment in CCTE's Assays for Thyroperoxidase (TPO) Inhibition, Simmons Lab (AID 2283665).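 Note: cells exposed to compound for 24 h before readout; actives reduce ATP signal below DMSO vehicle meaning cytotoxicity.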 An outline of the steps: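 HEK293T cells in DMEM with 1% FBS were dosed with 8 concentrations (5 nM–87.5 uM final, 0.5% DMSO) for 24 hr at 37C; ATP content was read by CellTiter-Glo luminescence, loss-of-signal versus DMSO, three biological replicates.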

Read-out in experiment [13]: xenobiotic metabolism (CYP1A2), CYP1A2 (gene 1544)
Description: CLD_CYP1A2_6hr: CellzDirect (CLD) Gene Expression Assay for xenobiotic metabolism (CYP1A2) at 6 hours (AID 2283663).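 For AC50: potency is for induction meaning a rise in mRNA above DMSO.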 The procedure, abridged:
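Primary human hepatocytes from two donor preparations, dosed daily with multiple concentrations in 0.2% DMSO and harvested at 6 h. CYP1A2 mRNA induction measured by chemiluminescent qNPA, gain of signal fitted against DMSO; cytotoxicity flagged morphologically.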

Experiment [14] in a line: Tanguay_ZF_120hpf_BRAI_legacy: (Legacy) Oregon State University Tanguay Lab 120 Hour Post-fertilization zebrafish Assay for Brain Malformation (AID 2283641). The procedure, abridged: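 Tropical 5D wild-type zebrafish embryos exposed statically until 120 hpf at 28C, 0.64% DMSO final, sealed and dark. Brain malformation scored present/absent by brightfield at 120 hpf; dead embryos excluded. Trimethyltin chloride 5uM positive control.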

Experiment [15] can be described thus: Tanguay_ZF_120hpf_SWIM_legacy: (Legacy) Oregon State University Tanguay Lab 120 Hour Post-fertilization zebrafish Assay for Swim Bladder Malformation (AID 2283654).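 Note: swim bladder malformation in each larva scored yes or no under brightfield.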 An outline of the steps: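 Dechorionated Tropical 5D wild-type embryos, placed singly from 6 hpf, were statically exposed at 28C to 120 hpf with 0.64% DMSO final; swim bladder malformation was scored present/absent by brightfield microscopy, gain of signal relative to DMSO controls.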

Experiment [16] is described as follows: Tanguay_ZF_120hpf_NC_legacy: (Legacy) Oregon State University Tanguay Lab 120 Hour Post-fertilization zebrafish Assay for Notochord and Tail Malformation (AID 2283656). The procedure, abridged:
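Dechorionated 5D zebrafish, 1/well from 6 hpf; static exposure to 120 hpf, 28C, sealed, dark; final DMSO 0.64% v/v. NC scored binary (present/absent); dead embryos not scored. Fit vs DMSO baseline, gain direction.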

Experiment [17] in a line: Tanguay_ZF_120hpf_OTIC_legacy: (Legacy) Oregon State University Tanguay Lab 120 Hour Post-fertilization zebrafish Assay for Otic Vesicle Malformation (AID 2283639). An outline of the steps:
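Tropical 5D wild-type zebrafish embryos were exposed statically in sealed, foil-covered plates at 28C until 120 hpf, with 0.64% (vol/vol) DMSO final. Otic vesicle malformation was scored present/absent by brightfield microscopy, with DMSO as baseline.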

Read-out in experiment [18]: solute carrier (SLC22A6), SLC22A6 (gene 9356)
Description: LTEA_HepaRG_SLC22A6: Life Technologies and Expression Analysis (LTEA) Assay for solute carrier (SLC22A6) using HepaRG (AID 2283653; active = hit-call score of the fitted dose curve at least 0.9, where 1 is the maximum; inactive = score below 0.9). The following applies: mRNA level, 48 h; actives raise or lower the signal. The procedure, abridged: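 Differentiated HepaRG cells exposed 48 h in serum-free induction medium to 8 half-log concentrations, top 100 uM, in 0.5% DMSO; SLC22A6 mRNA by Fluidigm qRT-PCR normalized to ACTB, GAPDH, POLR2A, fitted bidirectionally versus DMSO.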

Read-out in experiment [19]: solute carrier (SLC10A1), SLC10A1 (gene 6554)
Description: LTEA_HepaRG_SLC10A1: Life Technologies and Expression Analysis (LTEA) Assay for solute carrier (SLC10A1) using HepaRG (AID 2283657; active = hit-call score of the fitted dose curve at least 0.9, where 1 is the maximum; inactive = score below 0.9). The following applies: mRNA level, 48 h; actives raise or lower the signal. An outline of the steps: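 Differentiated HepaRG cells were plated 48 h, then exposed in serum-free induction medium for 48 h to 8 concentrations (top 100 uM, half-log steps, 0.5% DMSO). SLC10A1 mRNA was quantified by qRT-PCR normalized to ACTB, GAPDH, POLR2A; bidirectional fit versus DMSO.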

Read-out in experiment [20]: matrix metalloproteinase-1 (MMP1), MMP1 (gene 4312)
Description: LTEA_HepaRG_MMP1: Life Technologies and Expression Analysis (LTEA) Assay for matrix metalloproteinase-1 (MMP1) using HepaRG (AID 2283658; active = hit-call score of the fitted dose curve at least 0.9, where 1 is the maximum; inactive = score below 0.9). The following applies: mRNA level, 48 h; actives raise or lower the signal. An outline of the steps: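 Differentiated human HepaRG cells, 48 h post-plating in serum-free induction medium, were exposed 48 h to eight half-log concentrations topping at 100 uM in 0.5% DMSO, duplicate. MMP1 mRNA measured by Fluidigm TaqMan qRT-PCR, normalized to ACTB, GAPDH, POLR2A; bidirectional fits versus DMSO.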

Inconclusive results are not listed. The source made the active and inactive calls. Rule for the calls, unless noted: active = hit-call score of the fitted dose curve at least 0.9, where 1 is the maximum; inconclusive = response in the unintended direction; inactive = score below 0.9.

Take `CCCCCOC(=O)COc1cc(N2C(=O)C3=C(CCCC3)C2=O)c(F)cc1Cl`: the result in [1] was inactive.
The same measure, in the same setting: in the case of `O=C(O)C1(C(=O)Nc2ccc(Cl)cc2Cl)CC1` it was “inactive”.
`S=C([S-])NCCNC(=S)[S-].[Mn+2]`: the compound was classed as inactive in experiment [2].
On the same count and under the same terms, in the case of `CCCCOCCOCCOCc1cc2c(cc1CCC)OCO2` it was “inactive”.
For `CCCCC(CC)CN1C(=O)C2C3C=CC(C3)C2C1=O` (stereo not drawn), the AC50 in [3] was 6.62 µM (active).
As to `N[C@@H](Cc1cc(I)c(Oc2ccc(O)c(I)c2)c(I)c1)C(=O)O`, the AC50 in [4] was 1.71 nM (active); in experiment [9] it was 0.51 nM (active); in experiment [11], 2.92 µM (active); in experiment [12], 43.8 µM (active). In addition, the call in experiment [5], in experiment [6], in experiment [7], in experiment [8], in experiment [1] and in experiment [10] was inactive.
As to `CCOC(=O)[C@H](C)Oc1ccc(Oc2nc3ccc(Cl)cc3o2)cc1`, the result in experiment [13] was inactive.
Turning to `OB(O)O`, the outcome in experiment [4], in [5], in experiment [14], in experiment [6], in [7] and in experiment [8] was inactive. For the same compound, the outcome in experiment [9], in experiment [15], in [10], in [16] and in [13] was inactive.
In the case of `CN(C)C(=O)Nc1ccc(Cl)c(Cl)c1`, the outcome in [17], in experiment [5], in [14], in [6], in experiment [7] and in experiment [8] was inactive. Moreover, the call in experiment [9], in [18], in [15], in [16] and in experiment [20] was inactive. For the same compound, the values for the AC50 in experiment [19], in experiment [11] and in experiment [13] were 52.8 µM (active), 36.6 µM (active) and 3.05 µM (active), respectively.
In the case of `COC(=O)c1ccccc1C(=O)O`, the result in experiment [4], in experiment [5], in [14], in experiment [6], in [8] and in experiment [9] was inactive. The call in experiment [2], in experiment [18], in experiment [15], in experiment [10], in [16] and in experiment [19] was inactive. Also, the call in experiment [20] and in experiment [13] was inactive.
Consider `C#C[C@]1(O)CC[C@H]2[C@@H]3CCC4=CC(=O)CC[C@@H]4[C@H]3CC[C@@]21CC`, for which the compound was classed as inactive in experiment [4], in [17], in experiment [14], in experiment [6], in experiment [8] and in experiment [9]. Besides, the compound was classed as inactive in experiment [15] and in experiment [16].

One may read the AC50 as the concentration at which the activity in the assay is half-maximal.
